Data taken from PubChem BioAssay (Tox21).
Records with an inconclusive call do not appear. Calls of active or inactive are those of the source. Calls follow the shape of the dose curve; as a rule, active = well fitted curve in the direction sought with a large enough effect in the repeat runs; inconclusive = weak or mixed curves; inactive = no such curve, though single readings can be large; an effect the other way counts as inactive or inconclusive.

Columns and labels:
[1] = Human pregnane X receptor (PXR) small molecule agonists, qHTS cell viability counter screen (AID 1346977); also: nearly all actives have a fitted effect of over 50% in size
In short: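 PXR-Luc HepG2 cells (2,000/well, 5% charcoal-stripped FBS) preincubated 5 hr, then exposed to compounds 24 hr at 37 C. Viability read in the same wells by CellTiter-Fluor fluorescence, reagent added at 23 hr, 1 hr incubation.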

[2] = Caspase-3/7 induction in HepG2 cells by small molecules, qHTS assay (AID 1346978); also: nearly all actives have a fitted effect of over 15% in size
In short: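 Wild-type HepG2 cells (2,000/well) were settled 5 h at 37 C, 5% CO2, then exposed to compounds in DMSO for 17 h. Caspase-3/7 activity was read by luminescence 30 min after adding Caspase-Glo 3/7 reagent at room temperature.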

[3] = Caspase-3/7 induction in CHO-K1 cells by small molecules, qHTS cell viability counter screen (AID 1346979); also: nearly all actives have a fitted effect of over 35% in size
In short: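 Wild-type CHO-K1 cells (1,500/well) treated with compound after 5 h plating; after 16 h at 37C, viability read as CellTiter-Fluor fluorescence following 1 h reagent incubation, in the same wells as the caspase read.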

[4] = Caspase-3/7 induction in CHO-K1 cells by small molecules, qHTS assay (AID 1346980); also: nearly all actives have a fitted effect of over 15% in size
In short: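 Wild-type cells were seeded at 1,500 per well and settled 5 hr at 37 C, 5% CO2, then exposed to DMSO-dissolved compounds for 17 hr. Caspase-Glo 3/7 reagent was added, and luminescence was read after 30min at room temperature.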

[5] = Caspase-3/7 induction in HepG2 cells by small molecules, qHTS cell viability counter screen (AID 1346981); also: series mostly up to about 92 µM; nearly all actives have a fitted effect of over 30% in size
In short: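 CellTiter-Fluor fluorescence measured viability in the same wells used for Caspase-Glo 3/7. HepG2 (wild type) at 2,000 cells/well were pre-incubated 5 hr, dosed, and given reagent at 16 hr, with 1 hr further at 37C.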

[6] = target: Nuclear receptor subfamily 1 group I member 2 (Rattus norvegicus) (UniProt Q9R1A7); test: Rat pregnane X receptor (rPXR) activation by small molecules, qHTS assay (AID 1346983); details: rPXR luciferase reporter cells, One-Glo luminescence, 24 h; hits give high values; also: nearly all actives have a fitted effect of over 20% in size
In short: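 Cell-based rPXR luciferase reporter assay, 2,000 cells per well, rested 5hr at 37 C before compound addition in DMSO, then 24 hr at 37 C. One-Glo reagent was added and luminescence read after 30 min at room temperature.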

[7] = target: Voltage-gated inwardly rectifying potassium channel KCNH2 (Homo sapiens) (UniProt Q12809); test: Human Ether-a-go-go-Related Gene (hERG) channel small molecule antagonists: fluorescence cell-based qHTS assay (AID 1671200);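 also: hERG-expressing U2OS cells given a thallium stimulus after FluxOR II dye loading; series mostly up to about 77 µM; nearly all actives have a fitted effect of over 50% in size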
In short: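 hERG-U2OS cells plated overnight at 37 C, loaded with FluxOR II dye 1 h at RT in dark; after 10 min, thallium stimulus added. Fluorescence (480/540 nm) read kinetically for 2 min at 1 s intervals.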

[8] = target: Nuclear receptor subfamily 1 group I member 2 (Homo sapiens) (UniProt O75469); test: Human pregnane X receptor (PXR) small molecule agonists, qHTS assay (AID 1346982); also: nearly all actives have a fitted effect of over 35% in size
In short: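 Agonist mode: luminescence from ONE-Glo after 24 h compound exposure at 37C in HepG2 cells carrying hPXR-responsive CYP3A4 luciferase, plated in charcoal-stripped serum medium 5 h beforehand.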

[9] = target: Cytochrome P450 2C19 (Homo sapiens) (UniProt P33261); test: Cytochrome P450 Family 2 Subfamily C Member 19 (CYP2C19) small molecule antagonists: luciferase reporter qHTS assay (AID 1671197); also: series mostly up to about 120 µM; nearly all actives have a fitted effect of over 65% in size
In short: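 CYP2C19 P450-Glo, 1536-well qHTS. Cpd + enzyme/proluciferin substrate 10 min RT; + NADPH regen, 37C 1 h; stop with luciferin detection reagent, 20 min RT, luminescence (RLU). Pos ctrl ketoconazole.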

[10] = target: Cytochrome P450 2C9 (Homo sapiens) (UniProt P11712); test: Cytochrome P450 Family 2 Subfamily C Member 9 (CYP2C9) small molecule antagonists: luciferase reporter qHTS assay (AID 1671198); also: series mostly up to about 120 µM; nearly all actives have a fitted effect of over 50% in size
In short: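 CYP2C9 activity was measured with a P450-Glo proluciferin substrate. Enzyme–substrate mix was held with compound for 10 min at room temperature, then NADPH regeneration solution was added for 1 h at 37C. Luciferin product was read as luminescence.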

[11] = target: Cytochrome P450 1A2 (Homo sapiens) (UniProt P05177); test: Cytochrome P450 Family 1 Subfamily A Member 2 (CYP1A2) small molecule antagonists: luciferase reporter qHTS assay (AID 1671199); also: series mostly up to about 120 µM; nearly all actives have a fitted effect of over 50% in size
In short: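 Luminescence from luciferin formed by CYP1A2 from a proluciferin substrate, read 20 min after detection reagent. Compound was pre-incubated 10 min with enzyme-substrate, and reaction started with NADPH regeneration solution for 1 h at room temperature; furafylline control.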

[12] = target: Cytochrome P450 3A4 (Homo sapiens) (UniProt P08684); test: Cytochrome P450 Family 3 Subfamily A Member 4 (CYP3A4) small molecule antagonists: luciferase reporter qHTS assay (AID 1671201)
In short: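 P450-Glo CYP3A4 luminescent assay: compounds preincubated 10 min at room temperature with enzyme and proluciferin substrate, NADPH regeneration added, 1 h room-temperature reaction, stopped with luciferin detection reagent; luminescence read after 20 min. Ketoconazole positive control.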

[13] = target: Nuclear receptor subfamily 1 group I member 2 (Homo sapiens) (UniProt O75469); test: CYP3A4 induction through human pregnane X receptor (PXR) by small molecules, qHTS assay (AID 1346984); also: nearly all actives have a fitted effect of over 40% in size
In short: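 Read-out is luminescence after One-Glo addition, following a 3 hr, 37C incubation with Luciferin-IPA CYP3A4 substrate (3uM final). Before that, compounds were on DPX-2 cells (HepG2 co-transfected with PXR element plus CYP3A4-promoter luciferase) for 24 hr at 37C.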

[14] = target: Nuclear receptor subfamily 1 group I member 2 (Homo sapiens) (UniProt O75469); test: Human pregnane X receptor (PXR) activation by small molecules, qHTS assay (AID 1346985); also: nearly all actives have a fitted effect of over 40% in size
In short: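 DPX-2 cells (HepG2 co-transfected with a PXR response element and a CYP3A4-promoter luciferase construct) were seeded at 2,000 per well, rested 5 hr at 37C, then exposed to DMSO-dissolved compounds for 24 hr. Activation was read as luciferase luminescence.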
% is scaled to controls: 0 for no effect and ±100 for the full control effect.

Cytochrome P450 2C19 (Homo sapiens), sequence (P33261 whole entry, looked up): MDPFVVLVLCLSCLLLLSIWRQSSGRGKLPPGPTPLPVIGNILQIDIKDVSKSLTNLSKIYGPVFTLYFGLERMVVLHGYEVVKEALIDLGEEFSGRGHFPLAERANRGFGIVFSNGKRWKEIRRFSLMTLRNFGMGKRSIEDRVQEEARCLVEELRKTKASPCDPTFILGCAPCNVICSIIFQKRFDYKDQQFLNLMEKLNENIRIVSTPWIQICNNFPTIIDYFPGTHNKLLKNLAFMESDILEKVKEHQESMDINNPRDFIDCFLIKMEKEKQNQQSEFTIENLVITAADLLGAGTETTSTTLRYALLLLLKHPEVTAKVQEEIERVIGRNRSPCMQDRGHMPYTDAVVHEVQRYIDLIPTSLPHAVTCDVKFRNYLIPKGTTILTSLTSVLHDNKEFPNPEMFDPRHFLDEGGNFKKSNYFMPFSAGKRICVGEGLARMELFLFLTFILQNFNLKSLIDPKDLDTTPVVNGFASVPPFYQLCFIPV
Cytochrome P450 1A2 (Homo sapiens), sequence (P05177 whole entry, looked up): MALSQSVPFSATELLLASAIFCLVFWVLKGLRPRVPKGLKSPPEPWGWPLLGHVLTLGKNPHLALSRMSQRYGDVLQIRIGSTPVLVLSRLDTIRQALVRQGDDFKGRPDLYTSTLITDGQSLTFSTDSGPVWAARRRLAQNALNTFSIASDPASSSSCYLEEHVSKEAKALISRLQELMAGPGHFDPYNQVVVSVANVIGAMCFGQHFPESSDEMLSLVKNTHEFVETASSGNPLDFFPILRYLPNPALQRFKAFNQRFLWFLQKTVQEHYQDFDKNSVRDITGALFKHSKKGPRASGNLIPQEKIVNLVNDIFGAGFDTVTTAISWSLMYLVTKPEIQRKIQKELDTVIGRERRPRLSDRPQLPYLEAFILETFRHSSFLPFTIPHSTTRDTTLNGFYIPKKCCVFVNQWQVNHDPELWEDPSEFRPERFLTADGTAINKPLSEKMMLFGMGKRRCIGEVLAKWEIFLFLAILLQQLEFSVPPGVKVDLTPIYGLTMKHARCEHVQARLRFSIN
Cytochrome P450 2C9 (Homo sapiens), sequence (P11712 whole entry, looked up): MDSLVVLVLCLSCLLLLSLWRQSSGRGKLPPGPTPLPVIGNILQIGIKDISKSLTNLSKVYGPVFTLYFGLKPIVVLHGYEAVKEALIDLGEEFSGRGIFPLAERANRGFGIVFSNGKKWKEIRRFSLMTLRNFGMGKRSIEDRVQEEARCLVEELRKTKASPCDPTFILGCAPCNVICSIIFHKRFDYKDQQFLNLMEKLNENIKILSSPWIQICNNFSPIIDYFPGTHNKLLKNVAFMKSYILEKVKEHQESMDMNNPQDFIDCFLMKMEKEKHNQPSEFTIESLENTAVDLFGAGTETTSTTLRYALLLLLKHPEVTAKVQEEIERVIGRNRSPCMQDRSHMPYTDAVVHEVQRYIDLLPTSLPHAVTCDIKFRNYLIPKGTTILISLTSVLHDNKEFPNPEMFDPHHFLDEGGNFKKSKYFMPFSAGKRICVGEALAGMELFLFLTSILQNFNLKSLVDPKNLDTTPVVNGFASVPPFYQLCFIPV
Voltage-gated inwardly rectifying potassium channel KCNH2 (Homo sapiens), sequence (Q12809 whole entry, looked up): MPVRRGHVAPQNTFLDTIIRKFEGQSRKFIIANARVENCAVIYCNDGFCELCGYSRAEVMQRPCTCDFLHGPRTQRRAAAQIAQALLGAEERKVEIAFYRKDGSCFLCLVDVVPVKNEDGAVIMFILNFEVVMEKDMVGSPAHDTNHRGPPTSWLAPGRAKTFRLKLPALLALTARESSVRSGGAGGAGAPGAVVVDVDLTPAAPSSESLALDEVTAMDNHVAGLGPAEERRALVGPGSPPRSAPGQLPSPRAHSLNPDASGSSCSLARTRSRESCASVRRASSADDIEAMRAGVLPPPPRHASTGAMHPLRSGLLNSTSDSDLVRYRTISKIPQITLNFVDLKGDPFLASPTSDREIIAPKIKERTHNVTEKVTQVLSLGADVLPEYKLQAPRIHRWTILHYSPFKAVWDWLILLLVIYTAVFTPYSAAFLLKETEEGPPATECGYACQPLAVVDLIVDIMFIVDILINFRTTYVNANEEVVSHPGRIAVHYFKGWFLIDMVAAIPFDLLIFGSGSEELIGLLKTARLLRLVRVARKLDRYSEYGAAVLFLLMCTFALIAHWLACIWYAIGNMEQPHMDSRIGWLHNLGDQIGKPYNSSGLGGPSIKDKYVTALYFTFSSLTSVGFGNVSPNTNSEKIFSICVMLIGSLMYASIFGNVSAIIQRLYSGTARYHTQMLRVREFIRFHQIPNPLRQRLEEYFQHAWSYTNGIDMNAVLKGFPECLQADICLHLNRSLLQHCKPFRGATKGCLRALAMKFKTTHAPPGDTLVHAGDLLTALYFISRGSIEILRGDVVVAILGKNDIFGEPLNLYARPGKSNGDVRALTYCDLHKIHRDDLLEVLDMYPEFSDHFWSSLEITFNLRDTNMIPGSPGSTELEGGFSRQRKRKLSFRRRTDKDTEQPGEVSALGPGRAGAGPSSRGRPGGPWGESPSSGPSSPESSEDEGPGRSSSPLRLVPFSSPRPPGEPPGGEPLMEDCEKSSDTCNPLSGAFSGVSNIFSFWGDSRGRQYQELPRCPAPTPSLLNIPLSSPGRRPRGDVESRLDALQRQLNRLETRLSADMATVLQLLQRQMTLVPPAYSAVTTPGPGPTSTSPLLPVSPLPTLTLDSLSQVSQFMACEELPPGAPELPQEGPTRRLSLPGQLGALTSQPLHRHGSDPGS
Nuclear receptor subfamily 1 group I member 2 (Homo sapiens), sequence (O75469 whole entry, looked up): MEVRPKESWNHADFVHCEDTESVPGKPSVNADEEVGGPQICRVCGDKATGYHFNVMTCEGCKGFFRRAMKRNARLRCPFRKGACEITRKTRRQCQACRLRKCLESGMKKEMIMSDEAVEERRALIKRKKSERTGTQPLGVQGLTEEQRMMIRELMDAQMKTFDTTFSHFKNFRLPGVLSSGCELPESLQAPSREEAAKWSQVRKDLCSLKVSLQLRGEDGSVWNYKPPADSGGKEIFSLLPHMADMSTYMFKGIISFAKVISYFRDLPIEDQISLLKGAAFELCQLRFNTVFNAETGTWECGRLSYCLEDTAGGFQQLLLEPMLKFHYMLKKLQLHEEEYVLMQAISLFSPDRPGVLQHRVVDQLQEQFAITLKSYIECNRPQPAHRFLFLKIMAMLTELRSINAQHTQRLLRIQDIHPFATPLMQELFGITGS
Cytochrome P450 3A4 (Homo sapiens), sequence (P08684 whole entry, looked up): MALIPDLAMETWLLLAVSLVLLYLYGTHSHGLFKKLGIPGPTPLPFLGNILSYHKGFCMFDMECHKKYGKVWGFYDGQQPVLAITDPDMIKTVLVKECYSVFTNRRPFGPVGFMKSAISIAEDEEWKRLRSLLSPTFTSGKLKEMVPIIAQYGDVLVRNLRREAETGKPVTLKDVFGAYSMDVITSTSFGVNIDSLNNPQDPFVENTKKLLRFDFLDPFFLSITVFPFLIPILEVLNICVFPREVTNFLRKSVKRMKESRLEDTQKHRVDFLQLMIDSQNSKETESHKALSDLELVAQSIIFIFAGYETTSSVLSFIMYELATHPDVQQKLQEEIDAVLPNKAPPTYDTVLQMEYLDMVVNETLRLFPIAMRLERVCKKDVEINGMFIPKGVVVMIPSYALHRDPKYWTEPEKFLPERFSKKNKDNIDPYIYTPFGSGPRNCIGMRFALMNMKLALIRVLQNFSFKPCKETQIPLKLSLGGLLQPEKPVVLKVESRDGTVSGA
Nuclear receptor subfamily 1 group I member 2 (Rattus norvegicus), sequence (Q9R1A7 whole entry, looked up): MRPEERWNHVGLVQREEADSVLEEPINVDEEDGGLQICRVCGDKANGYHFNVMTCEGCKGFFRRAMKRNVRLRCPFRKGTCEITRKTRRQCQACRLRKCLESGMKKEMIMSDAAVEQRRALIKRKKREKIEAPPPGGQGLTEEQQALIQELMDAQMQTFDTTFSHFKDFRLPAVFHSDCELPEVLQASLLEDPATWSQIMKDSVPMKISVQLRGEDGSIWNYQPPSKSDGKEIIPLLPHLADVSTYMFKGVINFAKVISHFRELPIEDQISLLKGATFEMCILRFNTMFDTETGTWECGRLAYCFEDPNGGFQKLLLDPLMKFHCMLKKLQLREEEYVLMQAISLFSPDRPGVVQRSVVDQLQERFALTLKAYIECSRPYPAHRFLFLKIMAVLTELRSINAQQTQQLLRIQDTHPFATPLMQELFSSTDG

CCCCNc1ccc(C(=O)OCCN(C)C)cc1
inactive: Potency [1] | Potency [2] | Potency [3] | outcome [4] | Potency [5] | max activation [6] -1.52% | Potency [7]

C[Si](C)=O
inactive: activity change, negative = cytotoxicity [1] 7.41% [at 8.39 µM] | caspase activation [2] 0.773% [at 8.39 µM] | activity change, negative = cytotoxicity [3] 1.4% [at 8.39 µM] | caspase-3/7 activation [4] 0.203% [at 8.39 µM] | activity change, negative = cytotoxicity [5] 6.01% [at 8.39 µM] | activation [8] 16.2% [at 8.39 µM] | activity change, negative = inhibition [9] -11.8% [at 10.5 µM] | activity change, negative = inhibition [10] -9.3% [at 10.5 µM] | activity change, negative = inhibition [11] -21% [at 10.5 µM] | activity change, negative = inhibition [7] 1.17% [at 6.97 µM] | activity change, negative = inhibition [12] -1.04% [at 10.5 µM]

O=C1c2ccccc2C(=O)N1CCl
inactive: Potency [1] | Potency [2] | Potency [3] | outcome [4] | Potency [5] | Potency [8] | Potency [9] | Potency [10] | Potency [7] | Potency [12]

O=C(CS(=O)Cc1ccco1)NC/C=C\COc1cc(CN2CCCCC2)ccn1 (configuration not stated)
inactive: Potency [1] | Potency [2] | Potency [3] | outcome [4] | Potency [5] | max activation [6] -0.727% | Potency [13] | Potency [14] | Potency [9] | Potency [10] | Potency [11] | Potency [7] | Potency [12]

CCCCCCN
inactive: Potency [1] | Potency [2] | Potency [3] | outcome [4] | Potency [5] | Potency [8] | Potency [9] | Potency [10] | Potency [11] | Potency [7] | Potency [12]
